Test [1] has as its target Nuclear receptor coactivator 3 (Homo sapiens) (UniProt Q9Y6Q9). Put plainly: NCOA3 GAL4-fusion reporter inhibition – cell-based, luminescence, quadruplicate, confirmation (AID 588792).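 Further: 0% = DMSO treated cells and 100% = gossypol at 36 µM.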 Conditions: HEK293 GAL4-SRC3 luciferase reporter, at 3.6 µM, stronger effect = higher value. A general note: A reporter such as luciferase makes a cellular process visible.
The test system of test [2] is transactivating tegument protein VP16 (Human herpesvirus 1), Gal4-VP16 luciferase reporter. Nature of the test: repression of VP16-driven luciferase reporter – cell-based, luminescence, high throughput, counter-screen for SRC3 inhibitor project (AID 588794; in the data active means inhibition above about 30%). Conditions: mammalian cells, at 3.6 µM, stronger effect = higher value.

The structures appear in SMILES notation. Values without a mark were called inactive. Active and inactive are the calls of the source.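 How the source made its calls, unless noted: active means mean inhibition over 43.08%, the solvent-only control mean plus 3 SD; inactive means the rest.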

Nuclear receptor coactivator 3 (Homo sapiens), sequence (Q9Y6Q9 whole entry, looked up, the tested form may be a part): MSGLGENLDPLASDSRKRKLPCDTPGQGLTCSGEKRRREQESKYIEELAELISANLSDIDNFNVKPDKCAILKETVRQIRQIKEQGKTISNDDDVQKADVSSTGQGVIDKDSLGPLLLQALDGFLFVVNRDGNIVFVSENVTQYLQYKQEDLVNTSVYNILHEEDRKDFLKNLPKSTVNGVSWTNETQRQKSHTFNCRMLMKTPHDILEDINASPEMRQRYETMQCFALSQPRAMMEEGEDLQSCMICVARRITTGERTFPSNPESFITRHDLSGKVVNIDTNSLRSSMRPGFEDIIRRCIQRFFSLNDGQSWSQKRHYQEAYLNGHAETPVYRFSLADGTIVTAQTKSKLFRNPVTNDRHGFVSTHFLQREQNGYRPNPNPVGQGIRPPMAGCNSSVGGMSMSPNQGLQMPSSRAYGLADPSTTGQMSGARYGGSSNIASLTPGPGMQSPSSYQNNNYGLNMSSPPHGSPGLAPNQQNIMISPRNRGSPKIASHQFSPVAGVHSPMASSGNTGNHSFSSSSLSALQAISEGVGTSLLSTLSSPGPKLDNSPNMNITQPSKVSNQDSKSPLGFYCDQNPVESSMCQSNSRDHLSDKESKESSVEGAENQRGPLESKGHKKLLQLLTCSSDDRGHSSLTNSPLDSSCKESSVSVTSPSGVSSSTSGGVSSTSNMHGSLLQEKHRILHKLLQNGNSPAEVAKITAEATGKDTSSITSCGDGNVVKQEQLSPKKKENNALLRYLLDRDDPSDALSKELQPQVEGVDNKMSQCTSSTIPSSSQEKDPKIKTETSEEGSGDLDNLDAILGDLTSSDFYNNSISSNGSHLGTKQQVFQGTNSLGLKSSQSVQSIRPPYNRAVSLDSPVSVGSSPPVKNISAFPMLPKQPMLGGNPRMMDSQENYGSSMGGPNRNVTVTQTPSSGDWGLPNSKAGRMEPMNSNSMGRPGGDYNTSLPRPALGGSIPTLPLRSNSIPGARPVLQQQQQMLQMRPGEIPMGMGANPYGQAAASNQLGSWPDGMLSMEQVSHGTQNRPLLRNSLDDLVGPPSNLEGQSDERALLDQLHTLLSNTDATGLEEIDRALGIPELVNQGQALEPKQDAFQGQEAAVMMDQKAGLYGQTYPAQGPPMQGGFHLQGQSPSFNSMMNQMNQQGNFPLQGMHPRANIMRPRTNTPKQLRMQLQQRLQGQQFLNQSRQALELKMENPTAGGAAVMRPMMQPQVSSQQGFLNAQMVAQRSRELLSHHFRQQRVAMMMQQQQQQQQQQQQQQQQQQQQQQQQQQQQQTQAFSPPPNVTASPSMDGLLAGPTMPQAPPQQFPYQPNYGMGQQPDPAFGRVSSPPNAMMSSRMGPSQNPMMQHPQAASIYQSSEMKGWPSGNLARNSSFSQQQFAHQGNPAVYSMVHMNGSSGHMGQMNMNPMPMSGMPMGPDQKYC

Consider `CCN1CCN(c2cc(C)c3cc(NC(=S)N4CCCC(C)C4)ccc3n2)CC1` (centres undefined), for which the results for the inhibition in test [1] and in test [2] were 45.3% (active) and 31.4% (active), respectively.
On to `CCOc1ccc(OCC)c(NC(=O)CN(C)S(=O)(=O)c2cccc3nsnc23)c1`, for which the figures for the inhibition in test [1] and in test [2] were 1.36% and 0.62%, respectively.
Taken in the same sequence, the figures for `CCn1c(Cc2ccccc2)nnc1SCC(=O)Nc1ccc(N2CCOCC2)c(Cl)c1` were -0.44% and -2.29%.
`COc1ccc(-n2c(-c3ccc(Br)cc3)c[n+]3c2CCCCC3)cc1`: the inhibition in test [1] was -0.37%; in test [2], 16.2%.
As to `C=C(C)COc1ccc(-c2[nH]ncc2-c2ccc(OC)cc2)c(O)c1`, the inhibition in test [1] was 7.89%; in test [2], 14.5%.
In the case of `CCC(=O)NC(c1cccs1)c1ccc2cccnc2c1O` (centres undefined), the inhibition in test [1] is 33.1%; in test [2], 25.9%.
Taken in the same sequence, the figures for `COc1cccc(CNCCO)c1OCc1ccccc1` were -2.38% and 8.14%.
Regarding `NC(=O)CC(NC(=O)c1cccc(Br)c1)c1ccc(NC2CCN(Cc3ccccc3)CC2)c([N+](=O)[O-])c1` (centres undefined), the inhibition in test [1] was -3.11%; in test [2] it was -4.06%.
Taken in the same sequence, the figures for `COC(=O)c1sc(NC(=O)c2cc(-c3ccccc3)nc3ccccc23)c(C#N)c1C` were 5.32% and 38.6% (active).
Taken in the same sequence, the figures for `COc1ccc(-c2csc(NC(=O)c3ccc(S(=O)(=O)N4CCc5ccccc5C4)cc3)n2)cc1` were 25.1% and 24.1%.
Taken in the same sequence, the figures for `Cc1ccc(-c2c[n+](Cc3cccc(Cl)c3)c3n2CCC3)cc1` were -6.57% and 18.4%.
Turning to `COc1cc(C(=O)Nc2nc(-c3cccs3)cs2)cc(OC)c1OC`, the inhibition is -9.35% in test [1] and -21.8% in test [2].
Consider `Fc1ccc(-c2noc(C3CCN(Cc4cccnc4)CC3)n2)cc1`, for which the inhibition in test [1] is -4.45%; in test [2], 6.14%.
Take `O=C(NCc1ccc(Cl)cc1)c1cccc(NC(=O)c2ccccc2)c1`: the inhibition in test [1] was -5.52%; in test [2] it was 26.9%.
Taken in the same sequence, the figures for `COc1ccc(OC)c(NC(=O)c2cccc(N3C(=O)C4C5C=CC(C6CC56)C4C3=O)c2)c1` (centres undefined) were -11.6% and 7.26%.
As for `CN(C)CCCOc1ccc2c(c1)Sc1ccccc1CC2=O`, the inhibition was -10.4% in test [1] and -4.19% in test [2].
Taken in the same sequence, the figures for `COc1cc(C(=O)N/N=C/c2coc3ccc(Cl)cc3c2=O)ccc1O` were 24.2% and 15.9%.
Turning to `CSCc1cc(N(C)c2ccccc2)nc(-c2ccccn2)n1`, the inhibition in test [1] was -19.7%; in test [2], -1.49%.
Taken in the same sequence, the figures for `O=C(N/N=C/c1cc(Br)c(Br)s1)c1ccncc1` were 31.1% and 18.5%.
Taken in the same sequence, the figures for `Cc1cc(Br)ccc1NC(=O)c1cnc(N2CCN(c3ccccn3)CC2)c2ccccc12` were 15.6% and 15.2%.
Consider `COc1ccc(S(=O)(=O)Nc2cc([N+](=O)[O-])ccc2OC)cc1`, for which the values for the inhibition in test [1] and in test [2] were -7.49% and 2.4%, respectively.
Turning to `CN1C/C(=C/c2cccnc2)C(=O)/C(=C/c2cccnc2)C1`, the results for the inhibition in test [1] and in test [2] were 23.5% and 54.1% (active), respectively.
Taken in the same sequence, the figures for `Cc1ccc(NS(=O)(=O)c2ccc(OCC(=O)NCc3ccncc3)cc2)cc1` were 8.87% and 6.6%.
In the case of `CC(C)C[C@H]1CNC(=S)N1C[C@H]1CCCN1C[C@H](Cc1ccc(O)cc1)N1C[C@H](CC(C)C)N(CC2CCCCCC2)C1=S`, the results for the inhibition in test [1] and in test [2] were 21.1% and 16.3%, respectively.
Taken in the same sequence, the figures for `Cc1ccc(O)c(C(=O)c2cnc3c(c2)COc2ccccc2-3)c1` were -8.22% and 5.53%.
Taken in the same sequence, the figures for `Cc1ccc2[nH]c(C(=O)N/N=C/c3ccccc3O)c(C)c2c1` were 65.9% (active) and 67.7% (active).
Taken in the same sequence, the figures for `COc1ccc2nc(C(F)(F)Cl)c(C#N)c(N)c2c1` were 24% and -0.89%.
Turning to `COC(=O)c1ccc2c(c1)C(C)(C)C(/C=C/c1ccc(O)cc1)=[N+]2C`, the inhibition was 66.6% (active) in test [1] and 52.8% (active) in test [2].
As to `Nc1nc2c(F)cccc2s1`, the figures for the inhibition in test [1] and in test [2] were -3.71% and 0.2%, respectively.
Regarding `CCOc1ccc(CNC(=O)C2Cc3cc(S(=O)(=O)N4CCCC4)ccc3N2C(C)=O)cc1` (centres undefined), the values for the inhibition in test [1] and in test [2] were 4.56% and 8.25%, respectively.
On to `CC1CN(Cc2ccccc2)c2nc3c(c(=O)n(CC(N)=O)c(=O)n3C)n2C1` (centres undefined), for which the inhibition was 0.26% in test [1] and -4.77% in test [2].
Taken in the same sequence, the figures for `Cc1ccc(C(=O)N/N=C/c2ccc(-c3cccc(C(F)(F)F)c3)o2)cn1` were 6.91% and 4.45%.

Broadly, the inhibition is the relative decrease from the control value, in per cent.

Values taken from PubChem BioAssay.
